Most compounds without a hit are left out; they make up all but 5.7% or so of the library.
VP16 counter – Gal4-VP16 reporter inhibition counter-screen; Drosophila S2 Gal4-VP16 UAS-luciferase, luminescence, 20 h; Potency, µM (top dose mostly 53.6 µM), usual class: inhibitors; 3.5% of 310,000 active; AID 2546;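 also: Gal4-VP16 expression switched on by copper sulfate through the metallothionein promoter; nearly all actives have a fitted effect of over 50% in size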
NPSR antag – antagonists of human neuropeptide S receptor cAMP signaling. Q6W5P4. CHO-NPSR cells, cAMP TR-FRET, antagonist mode. Potency, µM (top dose mostly 38.3 µM), hits mostly inhibitors. 1% of 220,000 active; also: nearly all actives have a fitted effect of over 50% in size
Target sequence (Q6W5P4 whole entry, looked up): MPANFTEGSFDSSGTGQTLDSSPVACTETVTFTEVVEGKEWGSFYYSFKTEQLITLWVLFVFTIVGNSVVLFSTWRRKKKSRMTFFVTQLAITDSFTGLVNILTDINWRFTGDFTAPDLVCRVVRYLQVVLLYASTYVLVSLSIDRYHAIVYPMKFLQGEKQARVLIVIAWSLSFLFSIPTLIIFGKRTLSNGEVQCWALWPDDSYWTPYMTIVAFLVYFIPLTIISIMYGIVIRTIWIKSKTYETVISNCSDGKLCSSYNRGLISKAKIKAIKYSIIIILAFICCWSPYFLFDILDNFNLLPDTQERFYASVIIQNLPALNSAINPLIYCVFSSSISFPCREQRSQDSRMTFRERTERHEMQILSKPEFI
B2AR arrestin – agonists driving beta-arrestin recruitment to human beta2-adrenergic receptor | P07550 | beta-arrestin recruitment to beta2AR, cell-based reporter | Potency, µM (series often up to 46.1 µM), most hits filed as activators | 0.02% of 330,000 active; also: nearly all actives have a fitted effect of over 65% in size
RORgamma inh – ROR gamma (mouse) transcription inhibition; P51450; Drosophila S2 Gal4-RORgamma UAS-luciferase reporter, 20 h; Potency, µM (titrated, usually from 53.6 µM), hits mostly inhibitors; 5.4% of 310,000 active; AID 2551; also: nearly all actives have a fitted effect of over 60% in size
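Compounds are pin-transferred onto Drosophila Schneider cells expressing a copper-inducible Gal4–ROR gamma transactivation domain fusion. After 1 hr, copper sulfate is added to 700 uM final; luciferase is read 20 hr later.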
A number is an active result; - = inactive; ? = inconclusive; . = no result given; [ ] = another dose, or the depositor's remark. Calls follow the shape of the dose curve; as a rule, active = well fitted curve in the direction sought with a large enough effect; inconclusive = small, poorly fitted or top-dose-only effect, or another doubt; inactive = no such curve, though single readings can be large; an effect the other way counts as inactive or inconclusive.

SMILES | VP16 counter | NPSR antag | B2AR arrestin | RORgamma inh
Cc1cc2c(cc1Cl)C(c1ccccc1C)CC(=O)O2 (stereo not drawn) | - | . | . | -
COc1cc(NC(=O)c2ccccc2F)ccc1NC(=O)c1cc2ccccc2o1 | 13µM | . | - | ?
O=C(O)CN1CCc2ccccc2C1 | - | - | - | -
COc1ccc(CCNC(=O)CSc2ccccc2)cc1OC | - | - | - | ?
CCCNC(=O)COc1ccc(S(=O)(=O)Nc2ccc(C)cc2)cc1 | - | - | - | -
Nc1ccc(C(=O)N/N=C\c2cc(N=Nc3cccc4ccccc34)ccc2O)cc1 | 5.6µM | - | - | 1.6µM
Cc1cc2n(n1)SC(Nc1ccc(F)cc1)N2 (stereo not drawn) | ? | - | - | ?
O=C(COc1ccc2oc(-c3ccccc3)cc(=O)c2c1)Nc1ccccc1 | ? | - | - | 12.6µM
Cc1cnc(NC(=O)Nc2ccccc2)c(C)n1 | - | . | - | -
CCCC/C=C/C(NC(=O)c1ccco1)c1ccccc1 (stereo not drawn) | - | . | . | -
CC1=NNC(=O)C1CC(=O)N/N=C/C(Br)=C/c1ccccc1 (stereo not drawn) | - | - | - | -
NC(=O)N/N=C/c1cn(-c2ccccc2)nc1-c1cccs1 | - | - | - | -
NC(=O)c1ccc(C[C@H](C(=O)O)N2C(=O)c3ccc(C(=O)O)cc3C2=O)cc1 | - | . | - | -
CC(=O)Nc1nnc(-c2ccc(Cl)s2)o1 | 5.6µM | - | - | 3.5µM
O=S1(=O)c2ccc(Br)cc2N2CCC[C@@H]2CN1Cc1ccccc1 | . | . | - | .
FC(F)(F)c1nc(N2CCCC2)ncc1-c1nnnn1-c1ccc(Cl)cc1 | 15.8µM | ? | - | -
CCN(CC)C(=O)c1sc(NC(=O)Cc2ccccc2)c(C#N)c1C | - | - | - | 6.31µM
COc1ccc(-n2nc3cc(C)c(NC(=S)NC(=O)c4ccccc4C)cc3n2)cc1 | ? | ? | - | 3.16µM
O=C(Nc1nc2ccc(F)cc2s1)C1CCN(S(=O)(=O)c2cc([N+](=O)[O-])ccc2Cl)CC1 | 5.01µM | - | - | ?
Cc1cc(C)c(NC(=O)CN(C)C(C)C(=O)N2CCc3ccccc32)c(C)c1 (stereo not drawn) | . | . | - | .
CS(=O)(=O)Nc1cccc(-c2cncnc2NCc2ccccc2)c1 | - | . | . | -
COc1ccc(NC(=O)c2nc[nH]c2C(=O)N2CCC(C)CC2)cc1 | ? | - | - | 13µM
CCC(C)N(NC(C)=O)c1nc(Cl)nc(NC(C)C)n1 (stereo not drawn) | ? | - | - | 11.2µM
CCN(CC)CCCNC1=C(Cl)C(=O)c2ccccc2C1=O | ? | - | - | 7.9µM
CC(Oc1ccc(-c2ccccc2)cc1)C(=O)N/N=C/c1cccnc1 (stereo not drawn) | - | . | - | -
SMILES | VP16 counter | NPSR antag | B2AR arrestin | RORgamma inh
Cc1ccc(S(=O)(=O)NCC(=O)NCc2ccncc2)cc1 | - | - | - | -
CCNC(=S)N1CCN(Cc2ccc3c(c2)OCO3)CC1 | - | - | - | -
Cn1c(CNC(=O)c2ccco2)nnc1SCC(=O)c1ccccc1 | - | - | - | 28µM
O=C(/C=C/c1ccccc1)OCc1ccccc1 | - | . | . | -[10 µM]
C[C@@H]1CCC2[C@@H](C)[C@@H](O)O[C@@H]3O[C@@]4(C)CC[C@@H]1[C@@]23OO4 (stereo partly drawn) | - | . | . | -
CN1CCc2nc(NC(=O)c3cccc(S(=O)(=O)N4CCc5ccccc54)c3)sc2C1 | - | - | - | ?
CCCc1cc(-c2n[nH]c(=S)n2CC(C)C)cs1 | 11µM | - | - | 3.5µM
C[C@@]1(O)CCOC(=O)C1 | - | . | . | -
Brc1csc(/C=N/Nc2nc3ccccc3s2)c1 | 1.3µM | - | - | 0.56µM
O=C1CCC=C1C(O)c1ccc2c(c1)OCO2 (stereo not drawn) | - | . | . | -
COc1ccc(C2CC(c3ccccc3)n3nnnc3N2)cc1 (stereo not drawn) | - | - | - | -
CCOC(=O)c1c(NC(=O)C2=C(C)NC(=S)NC2c2ccc(F)cc2F)sc(C)c1C (stereo not drawn) | 6.3µM | - | - | 2.8µM
COc1cccc(CNc2ncc(Br)cc2Br)c1O | - | 10µM | - | ?
Cc1cc(/C=N/NC(=O)c2cccc([N+](=O)[O-])c2)c(C)n1-c1ccccc1 | 4.5µM | - | - | 3.5µM
c1cncc(CNc2ncnc3ccc(-c4ccco4)cc23)c1 | . | . | - | .
COc1cccc(/C=N/NC(=O)c2cc3cc([N+](=O)[O-])ccc3s2)c1O | 2.5µM | ? | - | 1.4µM
Cc1cc(/C=C2\SC(=S)N(C)C2=O)c(C)n1-c1ccc(O)cc1 | 0.63µM | - | - | ?
O=C(N/N=C/c1ccc(Br)s1)c1cccc([N+](=O)[O-])c1 | 1µM | - | - | 0.447µM
O=c1c(O)c(-c2ccccc2)oc2cc(O)cc(O)c12 | - | . | - | -
COc1ccc(CN(C)C(=O)c2[nH]c(C)c(C(C)=O)c2C)cc1F | ? | . | - | ?
CC(C)=CCC1C(=O)N(c2ccccc2)N(c2ccccc2)C1=O | ? | . | . | -[10 µM]
COc1ccccc1NC(=S)NCc1ccc(F)cc1 | ? | . | - | 31.6µM
CC(C1CC1)N(Cc1ccccc1)C(=S)Nc1cccc(C(F)(F)F)c1 (stereo not drawn) | ? | - | - | 11µM
Cc1ccc(-c2nn(-c3ccccc3)cc2/C=N/NC(=O)c2ccncc2)o1 | 11.2µM | - | - | 2.82µM
CC(=O)Nc1ccc(S(=O)(=O)NCc2nc(-c3ccc(C)cc3)no2)cc1 | - | . | - | -
SMILES | VP16 counter | NPSR antag | B2AR arrestin | RORgamma inh
CCn1c(COc2ccccc2)nnc1SCC(=O)CC(=O)Nc1ccccc1OC | 22.4µM | - | - | ?
CCCC(C)c1oc(=O)cc(O)c1C (stereo not drawn) | . | . | - | .
C/C(=C(/CCO)SS/C(CCO)=C(\C)N(C=O)Cc1cnc(C)nc1N)N(C=O)Cc1cnc(C)nc1N | - | . | . | -
O=C(N/N=C/c1ccc(Br)o1)/C(=C/c1ccc([N+](=O)[O-])cc1)NC(=O)c1ccccc1 | ? | ? | - | 10µM
CC[C@H](C)[C@@H](NC(=O)O[C@@H]1Cc2cc(Br)ccc2O[C@H]1c1cccc(OC)c1)C(=O)OC | - | . | . | -
COc1cccc(/C=N/NC(=O)c2cnccn2)c1O | 2.51µM | - | - | 2.24µM
CCCCNC(=S)N(C)/N=C/c1sc(N2CCCCC2)nc1-c1cccs1 | - | - | - | 11µM
Cc1ccc(SCc2cc(=O)[nH]c(/N=C(\N)Nc3ccccc3Sc3ccccc3)n2)cc1 | - | - | - | -
COc1ccc2[nH]cc(CCNc3ncncc3-c3ccccc3C(F)(F)F)c2c1 | - | . | . | ?
COCCn1c(=O)c(-c2ccc(OC)cc2)nc2cnc(OCc3ccccc3)nc21 | - | . | . | -
S=C(N/N=C/c1ccc(Cl)c(Cl)c1)Nc1ccccc1Cl | 0.79µM | - | ? | 0.32µM
C/C(=N\O)c1cc(Cl)cc(Cl)c1O | - | - | - | ?
C/C(=N\NC(=O)c1ccc(-c2ccccc2)cc1)C1C(=O)c2ccccc2C1=O | - | - | - | ?
O=C(N/N=C/c1cn(-c2ccccc2)nc1-c1cccs1)c1ccncc1 | 2.24µM | - | - | 1.26µM

Assay outcomes (PubChem BioAssay)
